# Assay outcomes as filed in PubChem BioAssay.
# Hits are enriched below; roughly 1% of the tested compounds scored in any of these assays.
# RECQ1 helicase = blocks DNA unwinding by human RECQ1; RECQ1 DNA unwinding, red fluorescence kinetic read; P46063; AID 2549; 240,000 tested, 0.54% active; Potency, µM (titrated, usually from 57.3 µM), without a hit: top-dose activity, negative = inhibition, most hits filed as inhibitors;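 note: plate controls were vehicle for no effect and no enzyme for full effect; nearly all actives have a fitted effect of over 30% in size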
#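 50 nM RECQ1T1 preincubated 15 min with compound in Tris pH 8.0 buffer with MgCl2, DTT, Tween-20 and 2.5 ug/ml poly(dI-dC); started with 200 nM TAMRA/BHQ-2 forked duplex and 2 mM ATP. Unwinding read as fluorescence (525/598 nm), two reads 2 h apart.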
# APE1 inh = APE1 (human) endonuclease inhibition; P27695; recombinant APE1, TAMRA/BHQ-2 abasic DNA cleavage fluorescence; Potency, µM (top dose mostly 65.8 µM), for inactives: at the highest dose activity change, negative = inhibition, actives largely listed as inhibitors; 350,000 tested, 0.35% active; AID 2517;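 note: plate controls were vehicle for no effect and reference inhibitor for full effect; nearly all actives have a fitted effect of over 55% in size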
# Target sequence (P27695 whole entry, looked up): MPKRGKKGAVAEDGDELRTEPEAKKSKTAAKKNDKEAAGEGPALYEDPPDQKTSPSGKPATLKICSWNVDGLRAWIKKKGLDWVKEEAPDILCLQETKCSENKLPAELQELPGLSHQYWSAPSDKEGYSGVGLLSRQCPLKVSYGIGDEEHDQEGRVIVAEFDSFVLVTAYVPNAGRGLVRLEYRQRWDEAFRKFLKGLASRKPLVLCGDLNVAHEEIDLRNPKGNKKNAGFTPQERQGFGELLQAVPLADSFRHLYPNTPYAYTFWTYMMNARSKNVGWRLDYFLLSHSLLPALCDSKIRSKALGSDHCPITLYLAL
#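 0.75 nM APE1 + cpd, 15 min RT; start w/ 50 nM TAMRA/BHQ-2 THF-abasic dsDNA; kinetic fluor 525/598 nm ×3 reads @60 s; Δ(read3−read1); normalized to DMSO and NSC13755 control wells.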
# FEN1 inh = blocks human flap endonuclease 1; P39748; Recombinant FEN1 flap cleavage, fluorescence, 15 min; Potency, µM (top dose mostly 114 µM), without a hit: at the top dose activity change, negative = inhibition, most hits filed as inhibitors; 390,000 tested, 0.35% active; note: nearly all actives have a fitted effect of over 65% in size
# Target sequence (P39748 whole entry, looked up): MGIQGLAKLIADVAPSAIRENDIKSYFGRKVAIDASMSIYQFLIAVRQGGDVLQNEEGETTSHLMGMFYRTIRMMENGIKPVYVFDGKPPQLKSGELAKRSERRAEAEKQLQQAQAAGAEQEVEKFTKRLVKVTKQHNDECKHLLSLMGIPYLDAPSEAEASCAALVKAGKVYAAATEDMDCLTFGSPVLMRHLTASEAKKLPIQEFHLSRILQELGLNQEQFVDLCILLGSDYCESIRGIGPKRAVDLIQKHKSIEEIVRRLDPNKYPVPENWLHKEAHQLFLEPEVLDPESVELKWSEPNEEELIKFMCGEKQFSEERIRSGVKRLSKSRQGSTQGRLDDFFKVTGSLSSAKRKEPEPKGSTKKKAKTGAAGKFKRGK
#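 FEN1 at 10 nM, compound pretreatment for 15 min (room temperature), 50 nM final substrate to initiate; endpoint reads at 0 and 15 min; DMSO-only plates used as vehicle background.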
# L3MBTL1 inh = L3MBTL1 (human) inhibition | 230,000 tested, 0.66% active | Potency, µM (series often up to 57.1 µM), without a hit: at the highest dose activity, negative = inhibition, hits mostly inhibitors | AlphaScreen L3MBTL1–H3K9me1 peptide binding; note: nearly all actives have a fitted effect of over 60% in size
#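 L3MBTL1 (50 nM) pre-complexed 30 min with biotinylated H3(1-15)K9me1 peptide (75 nM), then compounds added for 30 min at room temperature; AlphaScreen streptavidin donor/nickel chelate acceptor beads (10 ug/mL final) read after 30 min dark incubation.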
# BLM inh = blocks DNA unwinding by human BLM helicase; P54132; recombinant BLM DNA unwinding, fluorescence dequenching; Potency, µM (highest dose often 56.1 µM), for the others: top-dose activity change, negative = inhibition, most hits filed as inhibitors; 350,000 tested, 0.2% active; AID 2528;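 note: plate controls were vehicle for no effect and no enzyme for full effect; nearly all actives have a fitted effect of over 35% in size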
# WRN inhibitor = blocks human WRN helicase; Q14191; WRN helicase unwinding, fluorescent forked duplex, kinetic; Potency, µM (top dose mostly 114 µM), for inactives: at the top dose activity change, negative = inhibition, usual class: inhibitors; 360,000 tested, 0.46% active; AID 651768; note: nearly all actives have a fitted effect of over 55% in size
#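 Kinetic red-fluorescence monitoring (525/598 nm) tracks WRN helicase activity after 100 nM fluorophore-quencher forked duplex and 2 mM ATP are added to 20 nM enzyme pretreated 15 min at room temperature with compound.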
# * hit, by the source's call; i = inactive; u = inconclusive; x = no result shown; ! = not active in a repeat; [ ] = dose if it differs, or a comment. Calls come from the whole dose curve; as a rule, active = well fitted curve in the direction sought with a large enough effect; inconclusive = small, poorly fitted or top-dose-only effect, or another doubt; inactive = no such curve, though single readings can be large; an effect the other way counts as inactive or inconclusive. Unless noted, % is set by controls: 0 for no effect and ±100 for the full control effect; potency is the fitted concentration of half-maximal effect.
SMILES,RECQ1 helicase,APE1 inh,FEN1 inh,L3MBTL1 inh,BLM inh,WRN inhibitor
N#CC1=C(N)Oc2n[nH]c(-c3cccs3)c2C1c1ccoc1 (stereo not given),-4%,-6%,u,x,-3%,45µM*
CCCCCCCCCCCCCCCCOC[C@H](COP(=O)([O-])OCC[N+](C)(C)C)OC(=O)CCCCCCCC(=O)O,u,u,x,x,3%,x
Cc1ccc(NC(=O)Cn2c(=O)n(-c3ccc(C)cc3)c(=O)c3ccc(C(=O)NCc4ccccc4Cl)cc32)cc1,x,x,-5%,x,1%,x
Cc1cccc(C)c1NC(=O)C1(C)CN(S(C)(=O)=O)CC(=O)N1CC(F)(F)F (stereo not given),x,x,x,x,x,-6%
CC(=O)NCC1(c2ccccc2)CCN(CCCC(=O)c2ccc(F)cc2)CC1,x,x,x,x,x,8%
CCOc1ccc(Oc2c(C)oc3cc(O)ccc3c2=O)cc1,i,-6%,2%,5%,-4%,8%
O=C1C2C3C=CC(C3)C2C(=O)N1CNc1ccc(O)cc1 (stereo not given),u,u,x,u,25µM*,x
CCCCCCCCCCCC1=C(O)C(=O)C=C(O)C1=O,-12%,u,u,x,-7%,-1%
O=C(NCCC1=CCCCC1)c1ccc2c(c1)N(Cc1cccc(Cl)c1)C(=O)c1ccccc1S2=O (stereo not given),x,x,-16%,x,-3%,x
Cc1noc(C)c1S(=O)(=O)NC(=O)C1(C)CCN1C(=O)c1ccc(C2CCCCC2)cc1 (stereo not given),x,x,x,x,x,1%
CC(=O)Oc1cc(O)c2c(=O)c(OC(C)=O)c(-c3ccc(OC(C)=O)c(OC(C)=O)c3)oc2c1,x,x,2.8µM*,x,x,u
COc1ccc(C(=O)N2CCC3(CC2)CN(c2ncccn2)C3)cc1,i,4%,x,x,-10%,x
O=[N+]([O-])c1cc2no[n+]([O-])c2cc1N1CCCCC1,x,x,50µM*,x,x,u
O=C(NCCn1cc(SCc2ccccc2)c2ccccc21)c1cccs1,x,x,89µM*,x,-14%,x
O=C(NC1CCCc2ccccc21)c1cnn2c1NC(=C1CC1)C=C2C(F)F (stereo not given),x,x,-5%,x,x,x
CSCC[C@H](NC(=O)[C@@H](NC(=O)[C@H](CCC(=O)O)NC(=O)[C@H](CCSC)NC(=O)[C@H](CC(N)=O)NC(=O)[C@H](CCC(=O)O)NC(=O)[C@H](CC(N)=O)NC(=O)[C@H](CO)NC(=O)[C@H](C)N)[C@@H](C)O)C(=O)O,-19%,-2%,x,x,-6%,x
Cc1cc2c(N)cccc2nn1,-3%,-1%,u,x,5.6µM*,u
CC(=O)NS(=O)(=O)c1ccc(NC(=O)c2oc3c(Cl)cccc3c2C)cc1,-11%,2%,17%,3%,-11%,-1%
O=C(Nc1ccccc1)Nc1ncc([N+](=O)[O-])s1,-6%,-6%,9%,-15%,-8%,-3%
O=C(O)c1ccc(Cl)c(S(=O)(=O)N2CCCC2)c1,-4%,28µM*,-5%,-30%,3%,-6%
C=C1C=C(C(F)F)n2ncc(C(=O)NCCc3ccccc3Cl)c2N1,x,23%,x,x,x,x
CCN(CC)C(=O)C1=C(C)N(Cc2ccc(OC)cc2)C(=O)C(CC(=O)NCCc2ccccn2)C1 (stereo not given),x,x,x,x,x,-2%
CCOC(=O)C1(CCCc2ccccc2)CCN(C(=O)C2CCCO2)CC1 (stereo not given),i,3%,1%,-5%,0%,0%
O=[N+]([O-])c1ccc(Cl)c(CN2CCN(c3ncc(Cc4ccccc4)cn3)CC2)c1,x,x,x,x,x,-13%
O=S(=O)(c1ccc(NC(=S)NN=C2CCCCC2)cc1)N1CCOCC1,0%,35µM*,0%,8%,-5%,-9%
SMILES,RECQ1 helicase,APE1 inh,FEN1 inh,L3MBTL1 inh,BLM inh,WRN inhibitor
C=CC1=C(C)C2=Cc3c(C=C)c(C)c4[n]3[Sn+2][n]3c(c(C)c(CCC(=O)O)c3=CC3=NC(=C4)C(C)=C3CCC(=O)O)=CC1=N2,40µM*,8.9µM*,x,x,-22%,x
CC(=O)Nc1ccc(NC(=O)CSc2nnc(NC(=O)c3ccc(Br)o3)s2)cc1,x,0%,-34%,x,-8%,56µM*
O=C(/C=C/c1ccccc1)Nc1cccc(S(=O)(=O)Nc2ccccc2F)c1,-3%,-3%,-18%,-6%,-5%,40µM*
CCOC(=O)N1CCN(/[N+]([O-])=N/Oc2ccc(C(F)(F)F)cc2[N+](=O)[O-])CC1,x,x,4%,x,x,x
CN(C(=O)CSc1nc2c(c(=O)[nH]1)CCCC2)c1ccccc1,x,x,-1%,x,-2%,x
O=S(=O)(/N=S1\CC=CCN1S(=O)(=O)c1ccccc1)c1ccccc1 (stereo not given),x,x,u,x,x,8.9µM*
O=C1C(SCCO)=C(SCCO)C(=O)c2ccccc21,u,u,u,u,8.9µM*,79µM*
Cc1cccc(C(=O)OCC(=O)c2ccc(CC(=O)N3CCOCC3)s2)c1C,x,-35%,-5%,u,x,u
CN(C)c1ncc2nc(-c3ccc(Cl)cc3)c(=O)n(Cc3ccc(F)cc3)c2n1,-6%,32µM*,x,x,1%,x
O=S(=O)(c1ccccc1)N1CCN(S(=O)(=O)c2ccccc2)CC1,x,x,-49%,x,x,x
COc1ccccc1/C=C/c1nc(C#N)c(N2CCN(C)CC2)o1,x,x,-29%,x,-1%,x
O=C(O)COc1ccc2c(c1)O/C(=C\c1ccco1)C2=O,x,13µM*,u,x,-9%,u
CCOC(=O)c1cnc(-n2nc(C)cc2C)nc1Nc1ccc(N(C)C)cc1,-2%,30%,3%,3.2µM*,2%,-6%
CCn1ncc(Br)c1C(=O)Nc1ccc(OC(F)(F)F)cc1,x,-21%,-1%,x,-6%,-3%
COc1cccc2c1C(=O)c1c(O)c3c(c(O)c1C2=O)C[C@@](O)(C(=O)CO)C[C@@H]3O[C@@H]1C[C@H](N)[C@H](O)[C@H](C)O1,16µM*,14µM*,x,x,25µM*,x
CC1=NN(c2ccc(C(=O)O)c(N)c2)C(=O)C1,-24%,2µM*,-35%,x,39%,-17%[57.1 µM]
Cc1cc(N/N=C/c2ccc(O)cc2)nc(NS(=O)(=O)c2ccccc2)n1,-1%,10µM*,-7%,32µM*,2%,-28%[57.1 µM]
